Sampled rows, rich in hits. Any-hit rate of the full collection: about 1.2%.
PKA-R1A act: activators of PKA-R1A holoenzyme, primary screen, biochemical, fluorescence polarization, Cy5-IP20, bovine R1A, mouse PKAc | 340,000 compounds, 0.083% hits | PKA-R1A dissociation; scaled: DMSO 0%, 113 µM cGMP 100% | cAMP-dependent protein kinase type I-alpha regulatory subunit (Bos taurus) + … | activation, % at 11.4 µM;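 active means percent activation above the mean of all tested compounds plus 3 SD, cut at about 19% in these data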;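 further: higher means more PKAc released from R1A so a rise in polarization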
NR1D1 modulator: modulators of Rev-erb alpha DNA binding, primary screen, biochemical, FITC-DNA, fluorescence polarization, uHTS. Nuclear receptor subfamily 1 group D member 1 (Homo sapiens), P20393. Rev-erbα–FITC-DNA binding, 90 min. activity, % at 10 µM. 370,000 compounds, 0.79% hits. AID 1259318, 2017;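 active means activity above about 14%, limit read from the data; passing the limit was not always enough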
PG9 binder: binders of HIV-1 gp120 antibody PG9, primary screen, biochemical, TR-FRET. HIV-1 gp120 / PG9 antibody interaction. TR-FRET gp120-PG9 antibody binding. inhibition, % at 6.7 µM. 360,000 compounds, 0.43% hits; in the data active means inhibition above about 8.5%
PKA-R2B act: activators of PKA-R2B holoenzyme, primary screen, biochemical, fluorescence polarization, Cy5-IP20, human; PKA-R2B holoenzyme dissociation; R2B truncated from residue 108, S112A mutant; 0% DMSO only, 100% 113 µM cGMP; activation, % at 11.4 µM; 340,000 compounds, 0.079% hits; AID 504700, 2011;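 active means activation above a cutoff set at the mean over all compounds plus 3 SD, cut at about 18% in these data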;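 further: higher means more holoenzyme dissociation and a rise in polarization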
Target sequence (P31323 whole entry, looked up, other chains not shown, the tested form may be a part): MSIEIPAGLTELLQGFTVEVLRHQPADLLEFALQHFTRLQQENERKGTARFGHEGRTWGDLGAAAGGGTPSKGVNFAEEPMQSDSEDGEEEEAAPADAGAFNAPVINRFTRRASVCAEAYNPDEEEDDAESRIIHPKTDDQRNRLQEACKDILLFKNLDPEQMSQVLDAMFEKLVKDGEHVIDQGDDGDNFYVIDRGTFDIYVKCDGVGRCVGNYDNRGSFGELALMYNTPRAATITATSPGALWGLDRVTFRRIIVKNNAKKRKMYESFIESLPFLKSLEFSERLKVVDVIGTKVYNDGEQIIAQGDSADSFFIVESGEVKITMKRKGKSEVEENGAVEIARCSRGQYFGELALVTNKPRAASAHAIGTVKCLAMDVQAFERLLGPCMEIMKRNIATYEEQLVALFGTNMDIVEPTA
PG9 bind confirm: binders of anti-gp120 antibody PG9, confirmation, biochemical, TR-FRET; AID 651571, 2012; inhibition, % at 6.7 µM; TR-FRET PG9 antibody binding; shares compounds with PG9 binder; 1,500 compounds, 90% hits; in the data active means inhibition above about 9%
PGV04 counter: binders of control antibody PGV04, counter-screen for PG9 antibody binder project, biochemical, TR-FRET, distinct HIV envelope site | AID 651604, 2012 | inhibition, % at 6.7 µM | 1,500 compounds, 95% hits | shares compounds with PG9 binder | TR-FRET PGV04 antibody-gp120 binding; in the data active means inhibition above about 9.5%
PG9 binder DR: small-molecule binders of antibody PG9, dose response, biochemical, TR-FRET, HIV-1 gp120 antibody; shares compounds with PG9 binder; TR-FRET PG9 antibody-gp120 binding inhibition; IC50, µM; 95 tested, under 10 active; in the data active means IC50 below about 10 µM
PGV04 binding DR: binders of control antibody PGV04, dose response, counter-screen for PG9 antibody binder project, biochemical, TR-FRET, distinct HIV envelope site | TR-FRET binding to control antibody PGV04 | 95 compounds, 20% hits | IC50, µM | shares compounds with PG9 binder
PG126 binding DR: binders of control antibody PG126, dose response, counter-screen for PG9 antibody binder project, biochemical, TR-FRET, distinct HIV envelope site | shares compounds with PG9 binder | TR-FRET binding to antibody PG126, counterscreen | IC50, µM | 95 compounds, 20% hits
Of the large screens only hits and unclear results are named; the others gave an inactive call (follow-up assays come after a bar, where shown). Unless noted, no stated cut-off is given here; in the data, active means IC50 below about 9 µM; inactive means the rest.

COc1ncc(-c2cc(C(C)=O)c3n(c2=O)CCC3)c(OC)n1	none (no result: PKA-R1A act, PG9 binder, PKA-R2B act)
COc1ccc2[nH]c(C(=O)Nc3ncc(C)cc3Br)cc2c1	none
CCc1c(C)nc2c(Br)cccc2c1SCCC#N	PG9 binder 9.6 | PG9 bind confirm 13.4 | PGV04 counter 19.5
O=C(Cn1cnc2sc(-c3ccccc3)cc2c1=O)NCc1ccccc1	none
CN(C)c1ccc(-c2nnc(-c3ccc(S(=O)(=O)C(F)F)cc3)o2)cc1	PG9 binder 10.8 | PG9 bind confirm 17.1 | PGV04 counter 19.6
Cc1[nH]c(=O)nc(SCc2cccc(Cl)c2)c1C#N	none
CCOC(=O)c1sc(NC(C)=O)c(C(=O)OCC)c1C	none
COc1ccc(NC(=O)CCCn2c(=S)[nH]c3ccccc3c2=O)cc1	none
CC(C)(C)N(Cc1cn(CC2CCCCC2)nn1)S(=O)(=O)c1ccc(F)cc1Br	none (no result: PKA-R1A act, PG9 binder, PKA-R2B act)
O=C(Nc1ccc2c(c1)OCO2)C1CCN(c2ccc(S(=O)(=O)N3CCOCC3)cc2)CC1	PG9 binder 15.9 | PG9 bind confirm 26.7 | PGV04 counter 25.3 | PG9 binder DR inactive | PGV04 binding DR inactive | PG126 binding DR inactive
COc1ccc(N=Cc2c(O)c3ccccc3oc2=O)cc1	PG9 binder 32 | PG9 bind confirm 27 | PGV04 counter 39
CCc1c(C)nc2ccc(Br)cc2c1SCCC#N	PG9 binder 11.2 | PG9 bind confirm 13.3 | PGV04 counter 19.7
Cc1ccc(S(=O)(=O)N2CCC(C(=O)Nc3ccc4c(c3)OCO4)CC2)cc1	none
CCOC(=O)c1c(NC(=O)C2C3C=CC(CC3)C2C(=O)O)sc(C)c1CC (stereo not given)	PG9 binder 8.7 | PG9 bind confirm 18.0 | PGV04 counter 23.0
CSc1ccc(S(=O)(=O)Nc2ccccc2C(=O)N2CCOCC2)cc1	PG9 binder 8.8 | PG9 bind confirm 22 | PGV04 counter 22 | PG9 binder DR inactive | PGV04 binding DR inactive | PG126 binding DR inactive
O=C(O)c1cc(-c2ccc(Br)s2)nc2ccccc12	PG9 binder 17 | PG9 bind confirm 25 | PGV04 counter 68
O=C(NCCN1CCOCC1)c1cc(-c2ccc(Br)cc2)on1	none
Cc1nc(N)c(C#N)c(-c2ccccc2Cl)c1C	none
CCOc1ccc2cc(C(=O)NCc3ccccc3)c(=N)oc2c1	PG9 binder 40 | PG9 bind confirm 15 | PGV04 counter inactive | PG9 binder DR inactive | PGV04 binding DR inactive | PG126 binding DR inactive
Cc1ccc(C(=O)C2=C(O)C(=O)N(CC3CCCO3)C2c2ccccc2F)o1 (stereo not given)	PG9 binder 13 | PG9 bind confirm 23 | PGV04 counter 31
COc1cccc(-n2nnnc2SCC(=O)Nc2ccc(C(C)=O)cc2)c1	PG9 binder 16 | PG9 bind confirm 24 | PGV04 counter 39
CCOC(=O)c1ccccc1NC(=O)c1cn(-c2ccc(C)c(C)c2)c(=O)c2ccccc12	none
CCOC(=O)/C(C#N)=C1/C=C(C)NC(c2ccccc2O)=N1	PG9 binder 24 | PG9 bind confirm 27 | PGV04 counter 34
CC(C)CC(=O)N1CCc2cc(S(=O)(=O)N(C)Cc3ccco3)ccc21	none (no result: PKA-R1A act, PG9 binder, PKA-R2B act)
COCCNC(=O)c1cc(-c2cccnc2)nc2ccc(Br)cc12	PG9 binder 8.6 | PG9 bind confirm inactive | PGV04 counter 14.2
CCOc1ccc2nc(SCC(=O)N3c4ccccc4Sc4ccccc43)sc2c1	none
Nc1c(C(=O)NCc2ccccc2)sc2nc(N3CCOCC3)c3c(c12)CCCC3	PG9 binder 10.3 | PG9 bind confirm 8.6 | PGV04 counter 15.6
Cc1ccc(C)c(NC(=O)C2CCCN2S(=O)(=O)c2cccnc2)c1 (stereo not given)	none (no result: PKA-R1A act, PG9 binder, PKA-R2B act)
CCN(CC)C(=O)c1ccc(C(CCOC(=O)Oc2ccccc2)c2ccc(OC)cc2)cc1 (stereo not given)	none (no result: PKA-R1A act, PG9 binder, PKA-R2B act)
Cc1cc(SCC(=O)NC2CCCC2)nc2ccccc12	PG9 binder 15.7 | PG9 bind confirm 30.9 | PGV04 counter 44.5
COc1ccc(C(=O)CSc2nc(N)nc(SC)c2C#N)cc1	PG9 binder 21.5 | PG9 bind confirm 22.8 | PGV04 counter 28.1
COc1ccc(Oc2c(Cl)cnn(C3c4ccccc4-c4ccccc43)c2=O)cc1	none (no result: PKA-R1A act, PG9 binder, PKA-R2B act)
COc1ccccc1CC(=O)NCCN1C(=O)C2C3C=CC(C3)C2C1=O (stereo not given)	none (no result: PKA-R1A act, PG9 binder, PKA-R2B act)
CCSc1nnc(NC(=O)C(Cc2ccccc2)n2cccc2)s1 (stereo not given)	PG9 binder 10 | PG9 bind confirm 21 | PGV04 counter 21 | PG9 binder DR inactive | PGV04 binding DR inactive | PG126 binding DR inactive
CCC(C)N(C(C)CC)S(=O)(=O)c1ccc2[nH]c(=O)oc2c1 (stereo not given)	none (no result: PKA-R1A act, PG9 binder, PKA-R2B act)
CCCCn1c(NC(=O)c2ccco2)c(S(=O)(=O)c2ccc(C)cc2)c2nc3ccccc3nc21	PG9 binder 18 | PG9 bind confirm 21 | PGV04 counter 25
CCCCNC(=O)Cc1c(OC)ccc2cc(Br)ccc12	PG9 binder 8.6 | PG9 bind confirm 17 | PGV04 counter 21
N#CCC[C@H]1CC[C@]2(CCCN(c3ccccc3)C2)O1	none (no result: PKA-R1A act, PG9 binder, PKA-R2B act)
Cc1cc(SCC(=O)NC2CCCCC2)nc2ccccc12	PG9 binder 18.0 | PG9 bind confirm 22.0 | PGV04 counter 26.7
Cc1cc(N2C(=O)C(O)=C(C(=O)c3ccco3)C2c2ccccc2F)no1 (stereo not given)	PG9 binder 10.2 | PG9 bind confirm 9.8 | PGV04 counter 27.6
COc1cc2c(cc1O)CC[n+]1cc3c(OC)c(OC)ccc3cc1-2	none
COc1ccc(CN2C(=O)CN(S(C)(=O)=O)CC2(C)c2nnnn2C2CCCCC2)cc1 (stereo not given)	none (no result: PKA-R1A act, PG9 binder, PKA-R2B act)
